According to ChEMBL document CHEMBL3988442, “University of Dundee, Small-Polar-MMV Screening Library” (2021):
Screen size: about 48,000 compounds; about 13,000 (27%) showed an effect of 50% or more. The list shows a part of the results.

System: Wolbachia pipientis
Test: Anti-Wolbachia Cell-Based Screen
Format: functional
Parameters: scale not given: in the data most compounds retested in dose-response had high values
Details: 5 µM

SMILES | Percent Effect [%]
CCCn1[nH]cc/c1=N\C(=O)CN1CCCC1c1c(C)nn(C)c1C (stereo not given) | -11.65
CN1CCN(c2ncccn2)CC1C(N)=O (stereo not given) | 76.51
CNC(=O)[C@H]1C[C@@H]2CN(S(=O)(=O)Cc3ccccc3)C[C@@H]2N1C.O=C(O)C(F)(F)F | -3.951
COCCCN1CC2(CCN(C(=O)Cc3csc(C)n3)CC2)CC1=O | -10.63
Cc1nc(C)n(CC2CCCN(Cc3ccc(C(N)=O)cc3)C2)n1 (stereo not given) | -2.004
CCc1c(C(=O)N2CCN(CC(N)=O)CC2)cnn1C(C)(C)C | 15.08
CN(CCC(F)(F)F)Cc1nc2ccccc2c(=O)[nH]1 | -3.599
CCOCC(=O)NCCCn1ccnc1-c1ccccc1 | 90.19
CC(C)(C)N1CC(C(=O)NCc2cn3cccnc3n2)CC1=O (stereo not given) | -9.989
COc1ccc(NC(C)=O)cc1OCc1cccnc1 | 0.9629
CC(C)CN1CC[C@@H]2[C@@H]1CCN2S(=O)(=O)c1cn(C)cn1.O=C(O)C(F)(F)F | 9.969
CN1CCN(Cc2cn3c(n2)CN(C2CCOCC2)CC3)CC1.O=C(O)C(F)(F)F.O=C(O)C(F)(F)F.O=C(O)C(F)(F)F | 107
Cc1cc(C)n(C2CN(Cc3noc(-c4ccccc4)n3)C2)n1 | -5.64
Cc1nnc(CN(C)S(=O)(=O)c2ccc(Br)cc2Cl)n1C | 5.813
CC(C)(C)c1cn2nc(N3CCCCC3Cn3cncn3)sc2n1 (stereo not given) | 11.04
CO[C@@H]1CCN(Cc2cnn(C)c2)[C@@H]2CN(Cc3ccco3)C[C@@H]21.O=C(O)C(F)(F)F.O=C(O)C(F)(F)F | 6.003
O=C(c1ccc2c(c1)[nH]c(=O)n2[C@H]1CC[C@H](O)CC1)N1CCOCC1 | 1.877
Cc1nccc(-c2cccc(NCC(=O)N3CCc4sccc4C3)c2)n1 | -3.121
CCCn1ccnc1CN1CCC(Oc2cccc(F)c2)(C(=O)O)CC1 | -7.212
COc1ccc(C(=O)NC2CC2)c(OC)c1 | 17.15
O=C(CN1CCCS1(=O)=O)Nc1ccc(OC2CCCC2)cc1 | -0.8772
Cn1ccc2c(C(=O)NCC3(C(N)=O)CCOCC3)cccc21 | -19.6
CN1CC(C(=O)NCc2cccnc2-n2cccn2)CC1=O (stereo not given) | 63.73
CC(=O)N1CCC(CCNC(C)c2cc(F)cc(F)c2)CC1 (stereo not given) | -11.21
Cn1nccc1C(=O)N1CCOC(Cc2cccc(C(F)(F)F)c2)C1 (stereo not given) | -3.764
Cn1cc(CN2CC[C@H]3O[C@H](C(=O)Nc4cnccn4)CC[C@H]32)cn1.O=C(O)C(F)(F)F | 123.6
Cc1cc(CNC(=O)c2cc(NC(=O)C(C)C)ccc2Cl)no1 | 18.73

SMILES | Percent Effect [%]
COc1ccc(OC2CCN(C(=O)c3cnc(C)s3)CC2)cc1 | -7.331
O=c1oc(-c2ccc(F)cc2)nn1CCc1ccccn1 | -9.185
COc1ccc(Oc2cncc(C3CCCN3C(C)=O)n2)cc1 (stereo not given) | -16.34
CN(CC1CC1)C(=O)c1cc2c(c(S(N)(=O)=O)c1)CCC2 | -0.6394
Cl.O=C(c1ccoc1)N1CCC(NCc2ccccc2Cl)CC1 | -26.85
CCc1c(C(=O)N2CCC3(CCCN(CCO)C3=O)C2)csc1C (stereo not given) | 7.73
c1ccc(CO[C@H]2CN(c3ncccn3)C[C@@]23CCCO3)cc1 | 124.5
CC1CN(C(=O)NCCNc2cnccn2)CCO1 (stereo not given) | 93.32
CCc1nnc2n1CCN(CC(=O)Nc1sccc1C#N)C2 | 8.043
O=C(C1CCCCO1)N1CCc2ncnc(NCCO)c2CC1 (stereo not given) | -13.54
CCc1ncc(CNCc2cccnc2N(C)C)cn1 | 101.7
O=C(c1ccsc1)N1CCc2onc(CN3CCOCC3)c2C1 | -3.104
CNC(=O)[C@@H]1[C@@H](c2ccccc2)CN2CCN(Cc3cccs3)C[C@H]12 | 88.53
Cl.O=C(CN1CCC[C@@H]1C(=O)O)NCCOc1cccc(C(F)(F)F)c1 | -3.641
O=C(C1CC=CC1)N1CC[C@@H](O)[C@H]1Cc1cccnc1 | 109.3
Cn1cnc(S(=O)(=O)N2CC3(CCN(CC4CC4)C3)C2)c1.O=C(O)C(F)(F)F.O=C(O)C(F)(F)F | 100.1
O=C(C1CC1)N1CC[C@H](c2nnc(-c3ccccc3F)o2)C1 | -4.544
Cc1nn(C)c(C)c1CN(C)c1nc(C2CC2)nc2c(C)nn(C)c12 | 9.92
COc1cccc(C(=O)N(C)C(C)c2c(C)n[nH]c2C)c1OC (stereo not given) | -15.68
COCCOc1ccc(F)cc1NCc1nc2ccccc2n1C | 110.1
CN(CC1CCCCC1)C(=O)c1cn(C)nc1-c1cccnc1 | 20.64
COc1cc(OC)cc(N2CCC(NC(=O)c3cccn3C)CC2)c1 | -13.09
Cc1nn(C)c2nc(N3CCC(C(O)Cc4ccccc4)CC3)sc12 (stereo not given) | -11.76
Cc1nn(C)c2nc(N(C)CCN(C)C)sc12 | -12.15
CN(C)c1ncc(-c2cc(C(=O)NCCC#N)n(CC3CC3)c2)cn1.O=C(O)C(F)(F)F | 101.1
Cc1nc(C(=O)N2CCOC(Cc3ccccc3)C2)co1 (stereo not given) | 119.2
COCCN1CC2(CCCN(C(=O)NCCc3cccs3)C2)CCC1=O (stereo not given) | 2.041

SMILES | Percent Effect [%]
CC(C)(NCC(=O)NCC(F)(F)F)c1ccc2c(c1)OCCO2 | 5.568
O=C(O)C(F)(F)F.O=C([C@H]1CC[C@@H]2[C@@H](CCN2Cc2ccc(F)cc2)O1)N1CCCO1 | -3.999
CO[C@H]1CN(Cc2cccc(C#N)c2)[C@@H]2COC[C@H]12.O=C(O)C(F)(F)F | -6.68
COc1ccc2c(C)c(C(=O)NC3CCOCC3)oc2c1 | -11.52
O=C(NCC1CC1)Nc1cccc(N2CCN(CC3CC3)CC2)c1 | 0.3476
CCN(CCNC(=O)c1cccnc1OCCOC)C1CC1 | 95.99
Cc1ccc(CCN[C@@H]2c3ccccc3C3(CCNCC3)[C@H]2O)s1 | -1.865
CC(Cn1cncn1)NC(=O)Nc1ccc(COC2CCCC2)cc1 (stereo not given) | -11.48
Cn1cnc(S(=O)(=O)NCCCN2CCCCCC2)c1Cl | 0.4653
CC(C)Cc1cc(C(=O)NC(C)(C)c2nnc(N)s2)n(C)n1 | -11.71
O=C(NCCCn1cnnc1)C1CCCN(C2CCCC2)C1 (stereo not given) | 8.155
Clc1cccc(C(NCc2ncc[nH]2)c2ccccn2)c1 (stereo not given) | 3.902
CN1CCN(C(=O)Cc2ccc(F)cc2)Cc2cccnc21.O=C(O)C(F)(F)F | -3.35
CCOCc1nc2c(c(NCCNC(C)=O)n1)CCN(C(C)=O)CC2 | 14.8
Cc1cc(C)c(C(=O)N2CCc3c(ncn3CCc3ccccc3)C2)[nH]1 | -5.733
CC(O)CN1CCC(CN(C)Cc2cccc(C#N)c2)CC1 (stereo not given) | -3.336
Cc1cc(C)c(N(CC(O)CNCc2ccco2)S(C)(=O)=O)c(C)c1.O=C(O)c1ccccc1 (stereo not given) | 101.1
Cc1nc[nH]c1-c1nccn1CCN1CCCC1=O | 101.5
COc1ccc2cc(CN(C)CCN3CCCCC3=O)c(=O)[nH]c2c1 | 1.998
O=C(c1nc2c(s1)CCCN2CC1CC1)N1CCOCC1 | 13.28
CC(C)OCCCNC(=O)Nc1cccc2ncccc12 | -8.776
CN(C)c1ncccc1CNS(=O)(=O)c1cc(F)ccc1F | 114.6
Cc1nc(C(=O)N(CC(=O)N(C)C)CC(F)(F)F)c2ccccn12 | 1.81
CSCC(C)(O)CNC(=O)c1ccc(Br)cc1F (stereo not given) | 2.874
CN1C[C@@H](N)C[C@H]1C(=O)N1CCC(CCCc2ccccc2)CC1 | 99.37
CN(C(=O)CN1CCCC1c1cnn(C)c1)C(C)(C)C#N (stereo not given) | 6.976
COCC(=O)NCc1cc(=O)n2c(n1)CN(Cc1cccs1)CCC2 | 97.08

SMILES | Percent Effect [%]
CC(C)CN1CCO[C@H]2CCN(c3cnccn3)CC[C@@H]21.O=C(O)C(F)(F)F | 107
O=C([C@H]1C[C@H]2OCC[C@H]2N(C(=O)C2CCOCC2)C1)N1CCCCO1 | -4.541
CC(=O)NC(C)(C)C(=O)Nc1ncc(Cc2ccc(C)c(F)c2)s1 | 7.127
Cc1ccc(N2CCCC3(COCCN(c4ccccn4)C3)C2)nn1.O=C(O)C(F)(F)F (stereo not given) | 88.94
Cc1ccccc1CCC(=O)N1CCc2ncnc(NCCO)c2CC1 | -0.3127
Nc1nc(CCNc2ncnc3c2CCN(C(=O)C2CC2)C3)cs1 | -7.691
CCn1c(C2CCN(C(=O)c3cc(C4CC4)on3)CC2)nn(C)c1=O | 94.75
CC1=NN(c2ccc(C(=O)OCCNC(=O)c3ccncc3)cc2)CC1 | 6.071
CSc1ccc(NCc2csc(CS(C)(=O)=O)n2)cc1F | 19.87
COCc1cccc(NC(C)C(=O)N(C)Cc2cccc(F)c2)c1 (stereo not given) | -0.4154
CCN1CC(CN(C)Cc2nc(-c3ccc(F)cc3F)oc2C)CC1=O (stereo not given) | 223.2
COc1cc(C)nc(N2CCN(C(=O)c3ccc[nH]3)CC2)n1 | 4.964
Cc1[nH]c(=O)sc1S(=O)(=O)N1CCCC1C(=O)NC1CC1 (stereo not given) | 0.9374
COc1ccc(C(=O)Nc2c(C)nn(C(C)C)c2C)cc1 | 14.16
Cc1nn(C)c(C)c1CC(C)NC(=O)NCc1ccoc1C (stereo not given) | -1.757
O=C(NCC(=O)N1CCCc2ccccc21)c1c(O)cc(F)cc1F | 103.6
COCCC(=O)N1CCC(c2ccc3c(NC(C)C)n[nH]c3n2)C1 (stereo not given) | 74.92
O=C(NCc1ccccc1)[C@H]1C[C@@H]2CN(S(=O)(=O)C3CC3)C[C@H]1O2 | 0.5177
O=C1NCC(C(=O)N(Cc2ccc(C(F)(F)F)cc2)C2CC2)N1 (stereo not given) | -7.127
COc1cc(-c2n[nH]c(CC#N)n2)cc(OC)c1OC | 137.1
Cc1nc(CN2CCCC(CCc3cccc(C(F)(F)F)c3)C2)co1 (stereo not given) | -5.657
CCNC(=O)[C@@H]1C[C@H](n2cc(CC3CCCCC3)nn2)CN1 | 16.21
CCc1nnc2n1CCN(CCC(=O)Nc1sccc1C#N)C2 | 88.78
N#Cc1ccc(N2CCN(c3ccc4nncn4n3)CC2)nc1 | -1.975
